Values joined by “and” are separate entries in the source; they are usually repeats but may differ in a detail not shown here. Equal values may be shown once. About 2,000 (36%) of roughly 5,500 compounds were called active. Roughly 18% stayed inconclusive and do not appear here. No stated cut-off is given here; in the data, active means normalized growth mostly below about 0.91 (no sharp cut-off); inconclusive means no clear call, values can overlap the other calls; inactive means mostly above about 0.92. Some of the results follow.
Assay: chemical genetic growth profiling, strain panel (AID 1159580);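 further: tested at 20 µM; growth read once vehicle control cultures reached saturation at 30 °C; 1 = growth at the plate median or of vehicle wells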
Conditions: S. cerevisiae deletion strains, growth OD
[1] = locus YHR030C, strain SLT2, stronger effect = lower value
[2] = locus YHR079C, strain IRE1, stronger effect = lower value
[3] = locus YJL095W, strain BCK1, stronger effect = lower value
[4] = locus YJR066W, strain TOR1, stronger effect = lower value
[5] = locus YLR113W, strain HOG1, stronger effect = lower value
[6] = locus YNL183C, strain NPR1, stronger effect = lower value
[7] = locus YOR231W, strain MKK1, stronger effect = lower value
[8] = locus YPL256C, strain CLN2, stronger effect = lower value

Measured: normalized growth

O=C(O)CCCO
inactive: [1] 1.05 | [2] 1.05 | [3] 1.01 | [4] 0.976 | [5] 1.02 | [6] 0.983 | [7] 1.02 | [8] 1.01

O=C(O)CCCCCCCCCCCCC1C=CCC1 (centres undefined)
0.311 (active) and 0.959 (inactive): [1]
active: locus YBR021W, strain FUR4, stronger effect = lower value 0.186 | locus YDL074C, strain BRE1, stronger effect = lower value 0.653 | locus YDL192W, strain arf1, stronger effect = lower value 0.82 | locus YDR101C, strain arx1, stronger effect = lower value 0.883 | locus YDR502C, strain sam2, stronger effect = lower value 0.917 | locus YER155C, strain BEM2, stronger effect = lower value 0.745 | locus YGL086W, strain mad1, stronger effect = lower value 0.853 | locus YGL248W, strain PDE1, stronger effect = lower value 0.865 | locus YHR129C, strain ARP1, stronger effect = lower value 0.885 | locus YIL066C, strain RNR3, stronger effect = lower value 0.841 | locus YIL073C, strain SPO22, stronger effect = lower value 0.604 | locus YKL190W, strain CNB1, stronger effect = lower value 0.761 | locus YKR001C, strain vps1, stronger effect = lower value 0.337 | locus YLR039C, strain RIC1, stronger effect = lower value 0.422 | locus YLR262C, strain YPT6, stronger effect = lower value 0.476 | locus YLR268W, strain sec22, stronger effect = lower value 0.812 | locus YLR330W, strain CHS5, stronger effect = lower value 0.822 | locus YLR418C, strain cdc73, stronger effect = lower value 0.632 | locus YMR223W, strain ubp8, stronger effect = lower value 0.871 | locus YNL153C, strain GIM3, stronger effect = lower value 0.808 | locus YNL233W, strain BNI4, stronger effect = lower value 0.652 | locus YNL307C, strain MCK1, stronger effect = lower value 0.585 | locus YOL147C, strain pex11, stronger effect = lower value 0.871 | locus YOR144C, strain elg1, stronger effect = lower value 0.901 | locus YOR184W, strain ser1, stronger effect = lower value 0.726
inactive: locus YBR229C, strain ROT2, stronger effect = lower value 1.01 | locus YCL029C, strain bik1, stronger effect = lower value 0.939 | locus YDL035C, strain GPR1, stronger effect = lower value 0.87 | locus YDL101C, strain DUN1, stronger effect = lower value 0.958 | locus YDL134C, strain PPH21, stronger effect = lower value 0.93 | locus YDL185W, strain tfp1, stronger effect = lower value 1.01 | locus YDR162C, strain NBP2, stronger effect = lower value 0.911 | locus YDR318W, strain mcm21, stronger effect = lower value 0.946 | locus YDR388W, stronger effect = lower value 0.976 | locus YEL061C, strain CIN8, stronger effect = lower value 0.971 | locus YER110C, stronger effect = lower value 1.01 | locus YER167W, strain BCK2, stronger effect = lower value 1.01 | locus YGL078C, strain dbp3, stronger effect = lower value 0.973 | locus YGR135W, strain pre9, stronger effect = lower value 0.953 | locus YGR252W, strain gcn5, stronger effect = lower value 0.78 | locus YHR079C, strain IRE1 (second series), stronger effect = lower value 0.98 | [2] 0.935 | locus YHR094C, strain hxt1, stronger effect = lower value 1 | locus YHR200W, strain rpn10, stronger effect = lower value 1 | locus YIL125W, strain kgd1, stronger effect = lower value 0.99 | locus YIR030C, strain dcg1, stronger effect = lower value 0.998 | locus YJL134W, strain LCB3, stronger effect = lower value 1.02 | locus YJL168C, strain set2, stronger effect = lower value 0.999 | locus YJL187C, strain SWE1 (second series), stronger effect = lower value 0.867 | locus YJR043C, strain POL32, stronger effect = lower value 0.919 | [4] 0.931 | locus YJR075W, strain HOC1, stronger effect = lower value 0.967 | locus YKL009W, strain mrt4, stronger effect = lower value 0.972 | locus YKL068W, stronger effect = lower value 1.01 | locus YKL085W, strain MDH1 (second series), stronger effect = lower value 1.01 | locus YKL085W, strain MDH1, stronger effect = lower value 1.01 | locus YLR058C, strain SHM2, stronger effect = lower value 0.902 | locus YLR102C, strain apc9, stronger effect = lower value 0.998 | [5] 0.995 | locus YLR342W, strain FKS1 (second series), stronger effect = lower value 0.854 | locus YLR371W, strain rom2, stronger effect = lower value 0.992 | locus YML016C, strain PPZ1, stronger effect = lower value 1.03 | locus YML032C, strain rad52, stronger effect = lower value 0.977 | locus YML124C, strain tub3, stronger effect = lower value 0.998 | locus YMR078C, strain ctf18, stronger effect = lower value 1.01 | locus YMR263W, strain SAP30, stronger effect = lower value 0.915 | locus YMR307W, strain GAS1, stronger effect = lower value 1.13 | locus YNL067W, strain RPL9B, stronger effect = lower value 0.933 | [6] 0.903 | locus YNL250W, strain rad50, stronger effect = lower value 1.02 | locus YNL271C, strain bni1, stronger effect = lower value 0.976 | locus YNL298W, strain CLA4, stronger effect = lower value 0.944 | locus YNR052C, strain pop2, stronger effect = lower value 0.988 | locus YOL006C, strain TOP1, stronger effect = lower value 0.764 | locus YOL012C, strain htz1 0.57 | locus YOR061W, strain CKA2, stronger effect = lower value 0.987 | locus YOR069W, strain VPS5, stronger effect = lower value 0.956 | locus YOR136W, strain idh2, stronger effect = lower value 0.976 | [7] 0.954 | locus YOR316C, strain cot1, stronger effect = lower value 0.999 | [8] 1.04 | locus YPR119W, strain clb2, stronger effect = lower value 0.993 | locus YPR141C, strain kar3, stronger effect = lower value 1.01 | locus YPR163C, strain tif3, stronger effect = lower value 0.921 | locus YPR167C, strain met16, stronger effect = lower value 0.989 | strain wtn01, stronger effect = lower value 0.908
0.542 (active) and 0.952 (inactive): [3]

CC/C=C\C/C=C\C/C=C\C/C=C\C/C=C\CCCC(=O)OCC
inactive: [1] 0.979 | [2] 0.924 | [3] 0.945 | [4] 0.94 | [5] 0.902 | [6] 0.927 | [7] 0.949 | [8] 0.897

Source: PubChem BioAssay AID1159580 (chemical genetic matrix, 2015)
